Experiment [1] deals with Cell division control protein 42 homolog (Homo sapiens) (UniProt P60953). The experiment in a line: activated mutant Cdc42 GTP-binding inhibitors, dose response, biochemical, multiplex bead flow cytometry, Bodipy-FL-GTP (AID 1333;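 active = fitted half-maximal concentration within the tested dose range, moderate curve steepness, a statistically real signal drop, and little compound fluorescence or tag-binding interference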). Background: Flow cytometry measures light scatter and fluorescence of single cells or particles in a stream.
Chain of Cell division control protein 42 homolog (Homo sapiens) (P60953 whole entry, looked up): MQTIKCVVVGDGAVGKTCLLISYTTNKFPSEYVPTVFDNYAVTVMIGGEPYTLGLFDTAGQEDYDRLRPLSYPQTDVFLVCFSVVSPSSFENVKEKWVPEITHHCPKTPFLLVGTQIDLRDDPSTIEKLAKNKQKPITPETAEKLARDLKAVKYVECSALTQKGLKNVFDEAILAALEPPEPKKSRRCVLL
Experiment [2] shares this target. The experiment in a line: wildtype Cdc42 GTP-binding inhibitors, dose response, biochemical, multiplex bead flow cytometry, Bodipy-FL-GTP (AID 1334). As to conditions: bead-based flow cytometry, Bodipy-FL-GTP binding to GST-Cdc42; at 100 µM (top of the series) unless noted.
Experiment [3] addresses GTPase HRas (Homo sapiens) (UniProt P01112). Briefly: inhibitors of GTP binding to wildtype Ras, dose response, biochemical, multiplex bead flow cytometry (AID 1335;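 active = fitted half-maximal concentration within 10 nM to 100 µM, steepness 0.5 to 2, significant signal drop, low assay interference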). The note with it: bead-based flow cytometry, Bodipy-GTP binding to GST-Ras; at 100 µM (top of the series) unless noted.
For experiment [4], the system named is Ras-related protein Rab-7a (dog), GTP binding. Briefly: Rab7 GTP binding inhibitors, potency, dose response, biochemical, wildtype, multiplex bead flow cytometry (AID 1336; call rule not given here).
In experiment [5] the target is Ras-related C3 botulinum toxin substrate 1 (Homo sapiens) (UniProt P63000). The experiment in a line: wildtype Rac1 GTP binding inhibitors, dose response, biochemical, multiplex bead flow cytometry (AID 1340;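 active = dose curve with midpoint inside tested range, moderate steepness, plateau gap beyond fit error, low compound glow and bead-link interference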). The note with it: GST-Rac1 beads, Bodipy-FL-GTP binding; at 100 µM (top of the series) unless noted.
Experiment [6] has as its target GTPase HRas (Homo sapiens) (UniProt P01112). Briefly: activated Ras mutant GTP binding inhibitors, dose response, biochemical, multiplex bead flow cytometry (AID 1341;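 active = dose-response curve with midpoint inside the tested range, moderate steepness, significant amplitude and little compound fluorescence or bead-attachment interference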;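 also: GST-tagged constitutively activated Ras mutant immobilized on beads and multiplexed with other GTPases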).

For part of these data: Results with a measured potency or affinity are listed apart. The source made the active and inactive calls.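 The calls were made as follows, unless noted: active = fitted half-maximal concentration within the tested range, moderate curve steepness, significant signal drop, and little compound fluorescence or bead-linkage interference; inactive = the rest.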

Chain of GTPase HRas (Homo sapiens) (P01112 whole entry, looked up): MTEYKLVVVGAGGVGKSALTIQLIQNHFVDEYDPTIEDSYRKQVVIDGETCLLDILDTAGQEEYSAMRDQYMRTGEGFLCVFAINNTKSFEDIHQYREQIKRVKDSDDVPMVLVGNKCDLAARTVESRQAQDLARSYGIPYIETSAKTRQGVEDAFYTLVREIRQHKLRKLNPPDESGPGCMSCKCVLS

On to `COC(=O)c1c(N2C(=O)[C@H]3[C@@H](C2=O)[C@]2(C(=O)Nc4c2ccc(C)c4C)N2CCC[C@@H]32)sc(C)c1C`, for which the molecule was classed as inactive in experiment [1], in experiment [4] and in experiment [6]. In experiment [2], the fluorescence, percent of control (lower = inhibition) amounted to 55.3%. This molecule registered a GTP binding, percent of control in experiment [3] of 71.4%. Further, the GTP binding signal, raw median fluorescence (lower = inhibition) (MCF (arbitrary fluorescence units)) in experiment [5] was determined as 0.

As for `CCOc1ccc2nc(SCc3ccc(CC(=O)O)cc3)c(C#N)cc2c1`, the molecule was classed as inactive in experiment [1], in experiment [4] and in experiment [6]. The fluorescence, percent of control (lower = inhibition) in experiment [2] is 28.4%. For the same molecule, the GTP binding, percent of control in experiment [3] was found to be 73.2%. The molecule also displayed a GTP binding signal, raw median fluorescence (lower = inhibition) (MCF (arbitrary fluorescence units)) in experiment [5] of 201.

As for `O=C(O)c1cccc(Oc2ccc([N+](=O)[O-])cc2)c1`, the call in experiment [1], in experiment [4] and in experiment [6] was inactive. In addition, the fluorescence, percent of control (lower = inhibition) in experiment [2] came to 62.7%. Moreover, the GTP binding, percent of control in experiment [3] came to 61.7%. The same molecule registered a GTP binding signal, raw median fluorescence (lower = inhibition) (MCF (arbitrary fluorescence units)) in experiment [5] of 0.

Consider `CCN(CC)c1ccc(-c2nn3c(-c4cccnc4)nnc3s2)cc1`, for which the molecule was called inactive in experiment [1], in experiment [4] and in experiment [6]. Moreover, in experiment [2], the fluorescence, percent of control (lower = inhibition) came out at 72.7%. This molecule showed a GTP binding, percent of control in experiment [3] of 46.9%. The same molecule came in with a GTP binding signal, raw median fluorescence (lower = inhibition) (MCF (arbitrary fluorescence units)) in experiment [5] of 126.

For the molecule `CCOc1cccc(-c2nn3c(-c4ccco4)nnc3s2)c1`, the call in experiment [1], in experiment [4] and in experiment [6] was inactive. In addition, the fluorescence, percent of control (lower = inhibition) in experiment [2] was found to be 32.7%. The molecule further returned a GTP binding, percent of control in experiment [3] of 71.3%. The same molecule gave a GTP binding signal, raw median fluorescence (lower = inhibition) (MCF (arbitrary fluorescence units)) in experiment [5] of 164.

For the molecule `Cc1ccc(C)c(CSc2ncccc2C(=O)O)c1`, the molecule was called inactive in experiment [1], in experiment [4] and in experiment [6]. Besides, the fluorescence, percent of control (lower = inhibition) in experiment [2] amounted to 64.5%. In experiment [3], this molecule yielded a GTP binding, percent of control of 73.7%. The molecule also yielded a GTP binding signal, raw median fluorescence (lower = inhibition) (MCF (arbitrary fluorescence units)) in experiment [5] of 222.

On to `Cc1nnc(SCC(=O)N2CCOCC2)c2ccccc12`, for which the molecule was called inactive in experiment [1], in experiment [4] and in experiment [6]. The fluorescence, percent of control (lower = inhibition) in experiment [2] turned out to be 49.3%. Moreover, the GTP binding, percent of control in experiment [3] is 61.1%. In experiment [5], this molecule had a GTP binding signal, raw median fluorescence (lower = inhibition) (MCF (arbitrary fluorescence units)) of 192.

As to `Cc1ccc(C(C)C)c(OCCSc2nc3ccccc3n2CC(=O)O)c1`, the call in experiment [1], in experiment [4] and in experiment [6] was inactive. For the same molecule, the fluorescence, percent of control (lower = inhibition) in experiment [2] worked out at 56.7%. In experiment [3], the GTP binding, percent of control amounted to 86.4%. The same molecule came in with a GTP binding signal, raw median fluorescence (lower = inhibition) (MCF (arbitrary fluorescence units)) in experiment [5] of 32.1.

Take `Cc1cc2ccccn2c1C(=O)c1ccc(NN)c([N+](=O)[O-])c1`: the molecule was called inactive in experiment [1], in experiment [4] and in experiment [6]. Moreover, the fluorescence, percent of control (lower = inhibition) in experiment [2] was found to be 35.2%. This molecule displayed a GTP binding, percent of control in experiment [3] of 83.1%. The same molecule displayed a GTP binding signal, raw median fluorescence (lower = inhibition) (MCF (arbitrary fluorescence units)) in experiment [5] of 240.

`CCCCn1c(O)c(/C=C/C=C/C=Nc2ccccc2)sc1=S`: the molecule was called inactive in experiment [1], in experiment [4] and in experiment [6]. Further, the fluorescence, percent of control (lower = inhibition) in experiment [2] came to 29.8%. The GTP binding, percent of control in experiment [3] turned out to be 68.3%. The GTP binding signal, raw median fluorescence (lower = inhibition) (MCF (arbitrary fluorescence units)) in experiment [5] was 216.

For the molecule `Cn1c(SCC(=O)Nc2cccc(Br)c2)nnc1-c1cc2ccccc2o1`, the result in experiment [1], in experiment [4] and in experiment [6] was inactive. In addition, the fluorescence, percent of control (lower = inhibition) in experiment [2] was determined as 101%. The GTP binding, percent of control in experiment [3] was 189%. In experiment [5], the GTP binding signal, raw median fluorescence (lower = inhibition) (MCF (arbitrary fluorescence units)) was found to be 180.

Consider `CC1=C(C#N)c2nc(N)c(C#N)c(C)c2/C1=C\c1ccc(-c2ccccc2C(=O)O)o1`, for which the molecule was classed as inactive in experiment [1], in experiment [4] and in experiment [6]. Besides, in experiment [2], the fluorescence, percent of control (lower = inhibition) is 30.1%. Also, the GTP binding, percent of control in experiment [3] turned out to be 74.4%. In experiment [5], the GTP binding signal, raw median fluorescence (lower = inhibition) (MCF (arbitrary fluorescence units)) came to 159.

In the case of `O=C1c2ccccc2-n2c1nc1ccccc1c2=O`, the molecule was called inactive in experiment [1], in experiment [4] and in experiment [6]. In experiment [2], the fluorescence, percent of control (lower = inhibition) was 35.1%. In experiment [3], this molecule yielded a GTP binding, percent of control of 78.8%. The GTP binding signal, raw median fluorescence (lower = inhibition) (MCF (arbitrary fluorescence units)) in experiment [5] was found to be 204.

On to `CC1=NC(=O)C(N=Nc2ccccc2C(=O)O)N1c1ccccc1` (stereo not given), for which the outcome in experiment [1], in experiment [4] and in experiment [6] was inactive. The fluorescence, percent of control (lower = inhibition) in experiment [2] was 28.8%. In experiment [3], this molecule showed a GTP binding, percent of control of 69.9%. For the same molecule, in experiment [5], the GTP binding signal, raw median fluorescence (lower = inhibition) (MCF (arbitrary fluorescence units)) was found to be 180.

For the molecule `Cc1cc(C)cc(OCCSc2nc3ccccc3n2CC(=O)O)c1`, the molecule was classed as inactive in experiment [1], in experiment [4] and in experiment [6]. The fluorescence, percent of control (lower = inhibition) in experiment [2] amounted to 58.4%. Moreover, the GTP binding, percent of control in experiment [3] was 87.4%. Also, the GTP binding signal, raw median fluorescence (lower = inhibition) (MCF (arbitrary fluorescence units)) in experiment [5] is 31.

These data come from PubChem BioAssay.
